From PubChem BioAssay AID1347428 (National Center for Advancing Translational Sciences (NCATS), 2020) come the findings set out here.

In all, about 91,000 compounds went through this assay and about 290 (0.32%) were called active. About 7% were inconclusive and are not listed. Calls come from the whole dose curve; as a rule, active = well fitted inhibition curve with a large enough effect; inconclusive = small, poorly fitted or top-dose-only effect; inactive = no such curve, though single readings can be large or run the other way. The list comes from a sample in which actives are over-represented; it also holds similar structures and randomly drawn compounds. Entries that show only a call come without a potency.
Potency is the fitted concentration of half-maximal effect.

The test deals with Single-stranded DNA cytosine deaminase (Homo sapiens) (UniProt Q9GZX7). Put plainly: Primary qHTS assay for inhibitors of Activation Induced Cytidine Deaminase (AID): AID signal. Note: nearly all actives have a fitted effect of over 25% in size. The settings on record: AID deamination FRET fluorescence, UDG-coupled, 4 h; series mostly up to 115 µM. On the technique in general: In qHTS, concentration-response curves come from the screen itself.
Sequence of Single-stranded DNA cytosine deaminase (Homo sapiens) (Q9GZX7 whole entry, looked up): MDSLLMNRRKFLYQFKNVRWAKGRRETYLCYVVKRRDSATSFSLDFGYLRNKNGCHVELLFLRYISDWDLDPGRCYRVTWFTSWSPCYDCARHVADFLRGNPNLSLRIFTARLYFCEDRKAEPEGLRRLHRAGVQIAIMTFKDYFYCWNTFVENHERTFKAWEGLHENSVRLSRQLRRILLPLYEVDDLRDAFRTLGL
On to `O=C(CCCOC(=O)c1cc(Cl)ccc1[N+](=O)[O-])c1ccc(Br)cc1`, for which the Potency result is “inactive”.

Consider `COC(=O)Cc1c(C)c2ccc(OCc3cccc(Cl)c3)cc2oc1=O`, for which the Potency result is “inactive”.

As to `Cc1nn(CC(=O)N(CC2CCOC2)C2CC2)c(=O)c2ccccc12` (stereo unspecified), the Potency entry is “inactive”.

For `O=C(O)C1CCN(C(=O)Cn2ccc3c(Br)cccc32)CC1`, the Potency entry is “inactive”.

Regarding `O=C1SCCC1NC(=O)C(Sc1ccccc1)c1ccccc1` (stereo unspecified), the Potency result was “inactive”.

For the molecule `Cc1cc(NC(=O)C(C)Sc2nc(NC3CC3)c3ccccc3n2)no1` (stereo unspecified), the Potency result is “inactive”.

Consider `O=C(OCC(=O)C12CC3CC(CC(C3)C1)C2)c1ccccc1Cl`, for which the Potency result is “inactive”.

`COc1cccc(N=C2NN=C(c3ccc4c(c3)CC(C)N4S(C)(=O)=O)CS2)c1` (stereo unspecified): the Potency result was “inactive”.

Turning to `O=[N+]([O-])c1ccc2nc(Cl)ccc2c1`, the Potency entry is “inactive”.

As to `CC(C)(C)OC(=O)N1CCC(c2c(C(=O)N3CCN(c4cccc(Cl)c4)CC3)cnn2-c2cccc(Cl)c2)CC1`, the Potency result is “inactive”.

`Cc1cc(NC(=O)c2ccc(F)cc2F)n(CCC#N)n1`: the Potency result is “inactive”.

Regarding `CCCCNc1oc(/C=C/c2ccc(OCC)cc2)nc1C#N`, the Potency result was “inactive”.

With `Cc1ccc(CN2CCC(CNC(=O)c3cnn(-c4ccc(C)cc4)c3C3CCN(C(=O)OC(C)(C)C)CC3)CC2)cc1`, the Potency result is “inactive”.

Take `C(#CCN1CCCCC1)COC(c1ccccc1)c1ccccc1`: the Potency result is “inactive”.

Take `O=C(Cc1ccc(Cl)c(Cl)c1)NCC1CN(Cc2ccccc2)CCO1` (stereo unspecified): the Potency result was “inactive”.

Regarding `COc1ccc(OC)c(CNC(=O)c2scnc2C)c1`, the Potency entry was “inactive”.

As for `O=C(O)c1ccc(-c2ccccc2)cc1C(=O)O`, the Potency result was “inactive”.

Consider `Cc1cc(C(=O)O)c(C)n1CC(F)(F)F`, for which the Potency entry was “inactive”.

Turning to `CCOc1ccc(C(=O)Nc2ccc3nc4c(c(Nc5ccccc5OC)c3c2)CCCC4)cc1`, the Potency entry is “inactive”.

In the case of `O=C(C1CCC(Cn2c(=O)c3sccc3n(Cc3ccccc3F)c2=O)CC1)N1CCCCC1` (stereo unspecified), the Potency was 25.1 µM (active).

Consider `Cc1ccc(Nc2c3c(nc4ccccc24)CCC3)cc1`, for which the Potency result is “inactive”.

Take `O=C(O)c1ccc(I)c(Br)c1`: the Potency entry is “inactive”.

Consider `CCCCCCCCc1cnc(-c2ccc(O)cc2)nc1`, for which the Potency entry is “inactive”.

For `Cc1nn(-c2ncnc3nc[nH]c23)c2c1C(c1cccc(F)c1)CC(=O)N2` (stereo unspecified), the Potency result is “inactive”.

Regarding `COc1ccccc1Nc1c2c(nc3ccc(NC(=O)/C=C/c4cc(OC)c(OC)c(OC)c4)cc13)CCCC2`, the Potency is 44.7 µM (active).

With `Cc1nnc(SCC(=O)NCc2ccccc2Cl)c2nn(-c3ccccc3)c(C)c12`, the Potency result is “inactive”.

As to `N#Cc1ccc(COC(=O)CCC(=O)c2ccccc2)cc1`, the Potency result is “inactive”.

For the molecule `C=CCn1c(SCC(=O)Nc2ccccc2)nc2c1c(=O)n(C)c(=O)n2C`, the Potency result was “inactive”.

As for `C=CCn1c(Oc2ccc(F)cc2)nc2c1c(=O)n(C)c(=O)n2C`, the Potency entry is “inactive”.

Regarding `Cc1n[nH]c(=O)c2c(NC(=O)CSc3nnc(C4CC4)n3Cc3ccccc3)oc(C)c12`, the Potency entry is “inactive”.

`Cc1[nH]nc2c1C(c1cccc(OCc3ccc(Cl)cc3)c1)C(C#N)=C(N)O2` (stereo unspecified): the Potency result is “inactive”.

Take `COc1ccc(-c2cc(COC(=O)Cc3cccc(F)c3)on2)cc1`: the Potency entry is “inactive”.

For the molecule `COC(=O)c1ccc(NC(=O)c2noc3c2COc2ccc(C)cc2-3)cc1`, the Potency entry is “inactive”.

For `CCCCNC(=O)CSc1c2c(nc3cc(Cl)ccc13)CCCC2`, the Potency result was “inactive”.

As to `Cc1ccc(-c2cc3ccccc3n2C)cc1`, the Potency result was “inactive”.

On to `O=C(NC(CCCc1ccccc1)c1ccccc1)c1ccc[n+]([O-])c1` (stereo unspecified), for which the Potency entry was “inactive”.
